Data published in PubChem BioAssay (NCATS).
Unmarked numbers belong to inactive results. Records with an inconclusive call do not appear. Activity calls are given as the source filed them. Unless noted, calls come from the whole dose curve; as a rule, active = well fitted curve in the direction sought with a large enough effect; inconclusive = small, poorly fitted or top-dose-only effect, or another doubt; inactive = no such curve, though single readings can be large; an effect the other way counts as inactive or inconclusive.

Key:
[1] = test system: astro; assay: Drug repurposing screens with cells derived from glioblastoma tumor samples (AID 1345199); conditions: viability, ATP luminescence, 48 h; series mostly up to 45.9 µM; note: nearly all actives have a fitted effect of over 40% in size; note: potency is the fitted concentration of half-maximal effect; for activity, negative = cell killing: % is set by controls: 0 for no effect and ±100 for the full control effect
Outline: (§1)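 Four patient lines of CD133+ GBM neurospheres were screened at several concentrations; hits were retested in those lines plus three slower-growing GBM lines, using 48-hour treatment and ATP-based viability.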

[2] = as above; conditions: GBM patient neurospheres viability, ATP luminescence, 48 h
Outline: as §1

[3] = target: Nuclear receptor subfamily 1 group I member 2 (Rattus norvegicus) (UniProt Q9R1A7); assay: qHTS assay for small molecule activators of the rat pregnane X receptor (rPXR) signaling pathway (AID 651751; call rule not given here; note: 0% is about no effect); conditions: rPXR reporter cells, luciferase (One-Glo), 24 h
Nuclear receptor subfamily 1 group I member 2 (Rattus norvegicus), sequence (Q9R1A7 whole entry, looked up): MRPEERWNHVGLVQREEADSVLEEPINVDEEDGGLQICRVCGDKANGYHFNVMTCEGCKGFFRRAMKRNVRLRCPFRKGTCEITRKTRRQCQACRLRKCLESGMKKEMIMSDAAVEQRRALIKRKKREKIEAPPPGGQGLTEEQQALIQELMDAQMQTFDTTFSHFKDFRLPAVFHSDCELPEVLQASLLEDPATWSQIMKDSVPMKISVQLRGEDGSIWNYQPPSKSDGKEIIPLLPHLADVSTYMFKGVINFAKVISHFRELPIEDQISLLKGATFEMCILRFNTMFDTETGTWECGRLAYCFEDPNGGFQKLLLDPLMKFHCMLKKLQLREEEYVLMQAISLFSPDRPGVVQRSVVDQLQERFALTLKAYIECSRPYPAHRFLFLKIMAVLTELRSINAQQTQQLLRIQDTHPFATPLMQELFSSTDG

[4] = qHTS assay for small molecule activators of the human pregnane X receptor (PXR) signaling pathway (AID 720659; call rule not given here; note: 0% is about no effect)
[5] = test system: Tov-21-G; assay: Primary qHTS to identify gynecologic anti-cancer compounds using libraries of approved drugs and bioactive compounds (AID 1345084); conditions: Gynecologic cancer cell panel viability, ATPlite luminescence, 48 h; series mostly up to 57.5 µM; note: nearly all actives have a fitted effect of over 55% in size; note: potency is the fitted concentration of half-maximal effect
Outline: (§2)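 Measured: luminescence after ATPlite addition (15 min, RT). Exposure: 48 h, 37 C, 5% CO2.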

[6] = test system: Tov112D; assay: as above; conditions: Gynecologic cancer cell panel viability, ATPlite luminescence, 48 h; series mostly up to 57.5 µM
Outline: as §2

[7] = at 45.9 µM (top of the series), tumour line B
[8] = at 45.9 µM (top of the series), tumour line D
[9] = at 46 µM (top of the series), tumour line A
[10] = at 46.1 µM (top of the series), tumour line C

CC[C@H](C)C(=O)O[C@H]1CCC=C2C=C[C@H](C)[C@H](CC[C@@H]3C[C@@H](O)CC(=O)O3)[C@H]21
Potency [1]: 2 µM (active)

CN(C)/N=N/c1nc[nH]c1C(N)=O
activity, negative = cell killing [2, 7]: -24.8%
activity, negative = cell killing [2, 8]: -1.38%
activity, negative = cell killing [2, 9]: -11.7%
activity, negative = cell killing [2, 10]: -12%
Potency [1]: inactive
max response [3]: -2.27%
outcome [4]: inactive

O=c1c(-c2ccccc2)c1-c1ccccc1
Potency [5]: inactive
Potency [1]: 12.6 µM (active)

COc1cccc2c1C(=O)c1c(O)c3c(c(O)c1C2=O)C[C@@](O)(C(C)=O)C[C@@H]3O[C@H]1C[C@H](N)[C@H](O)[C@H](C)O1
Potency [6]: 0.398 µM (active)
Potency [1]: 1.12 µM (active)
max response [3]: -12.1%
outcome [4]: inactive

COc1cc(NS(C)(=O)=O)ccc1Nc1c2ccccc2nc2ccccc12
Potency [1]: 11.2 µM (active)

CCOc1ccc2nc3cc(N)ccc3c(N)c2c1
Potency [5]: inactive
activity, negative = cell killing [2, 7]: -17.9%
activity, negative = cell killing [2, 8]: -30.3%
activity, negative = cell killing [2, 9]: -14.8%
activity, negative = cell killing [2, 10]: 1.93%
Potency [1]: inactive

C[C@@H]1C(=O)NC2=Nc3cccc(Cl)c3CN21
activity, negative = cell killing [2, 7]: -5.98%
activity, negative = cell killing [2, 8]: -24.2%
activity, negative = cell killing [2, 10]: -18.1%
Potency [1]: inactive

Cc1ccccc1C(=O)Nc1ccc(C(=O)N2CCCC(N(C)C)c3ccccc32)cc1 (configuration not stated)
Potency [6]: 8.91 µM (active)

C[C@@H]1CN(CCCn2c3ccccc3c3ccccc32)C[C@H](C)N1
Potency [1]: 12.6 µM (active)
